Measurements reported in ChEMBL document CHEMBL3988442, “University of Dundee, Small-Polar-MMV Screening Library” (2021).
Hit rate of the full screen: of about 48,000 compounds, about 13,000 (27%) showed an effect of 50% or more. This is one part of the list.

Tested on: Wolbachia pipientis
Assay: Anti-Wolbachia Cell-Based Screen
Type: functional
Parameters: scale not given: in the data most compounds retested in dose-response had high values
Conditions: 5 µM

Compound	Percent Effect [%]
CCN1Cc2ccccc2CC2(CCN(C(=O)N(C)C)CC2)C1=O	108.4
CS(=O)(=O)N1CC2(CCN(Cc3ccccn3)C2)Cc2ccccc21 (stereo not given)	111
O=C(N1CCCO1)[C@@]12CCO[C@@H]1CCN(Cc1ccsc1)C2	127
NS(=O)(=O)CCNC(=O)C1(c2ccc(Br)cc2)CC1	-1.628
CSc1nnc(C2CCN(C(=O)N3CCOCC3)CC2)n1C(C)C	91.83
CN(C)C(=O)c1cccnc1N1CCOC(c2ccc(Cl)cc2)C1 (stereo not given)	7.498
CC(C)n1cc(C(=O)NC2CCS(=O)(=O)C2)c2ccccc2c1=O (stereo not given)	104.9
COc1cc2c(cc1CNC(=O)C(C)n1ccnc1C(C)C)CCC2 (stereo not given)	-11.78
CNC(=O)COc1cccc(CNC(=O)c2c(C)noc2C)c1	3.18
CC(C)(O)CN1CCN(C(=O)COCC2CC2)CC1	6.995
COc1ncc(NC(=O)c2ccco2)c(OC)n1	4.719
Cc1nn(CC(=O)N2CCCC2Cn2cccn2)c(C)c1Cl (stereo not given)	-2.085
COCCNC(=O)CN1CCN(c2nc(C)cs2)C(C)C1 (stereo not given)	5.094
COCCN1CCCCC12CC(=O)N(c1ccccc1OC)C2.O=C(O)C(F)(F)F (stereo not given)	105
COC(=O)c1sccc1S(=O)(=O)N1CCC(Oc2cccnn2)CC1	13.23
O=C1C(Sc2nc(=O)ccn2C2CC2)CCN1c1ccccc1F (stereo not given)	-10.52
COc1ccccc1OC1CCN(C(=O)C2CCCN(C)C2)CC1 (stereo not given)	-2.238
COc1ccccc1CN1C(=O)O[C@@H]2CN(S(=O)(=O)N(C)C)C[C@@H]21	-2.255
CC(C)Cc1noc(CN2CCCN(C(=O)c3ccccc3Cl)CC2)n1	-15.62
CN1CC2(CCN(C(=O)Cn3ncc4ccccc4c3=O)CC2)OC1=O	95.4
CCNC(=O)NC(=O)CNc1cc(C#N)ccc1OCC	107.7
c1ccc2c(CC3CN(Cc4nccs4)CCO3)cccc2c1 (stereo not given)	-0.1296
Cc1occc1C(=O)N1CCO[C@H]2[C@H](OCc3cccnc3)CC[C@@H]21.O=C(O)C(F)(F)F	4.513
CN(C)CC(=O)NC1CC(C)(C)Cc2nc(C(C)(C)C)ncc21 (stereo not given)	106.4
O=C(C1CCC1)N1CCC(C(=O)N2CCC(c3ccc(F)cc3)C2)CC1 (stereo not given)	15.47
c1cncc(CN2CCC(NCCc3ccc4c(c3)CCO4)CC2)c1	11.75
Nc1cc(C(=O)N2CCCC3(C=Cc4ccccc4O3)CC2)ccn1 (stereo not given)	-15.12
CCOCCn1c(=O)[nH]c2cc(C(=O)N(C)Cc3ccno3)ccc21	10.95
Cc1cc(C2CCCN(C(=O)c3c(C)nn4cccnc34)C2)n[nH]1 (stereo not given)	-1.385
COCCN1C(=O)C2(CCC(C(=O)Nc3ccc(F)cc3)CC2)N=C1C (stereo not given)	17.41
